PI5P4K alpha inh – PI5P4K alpha (human) kinase inhibition; P48426; PI5P4Kalpha enzyme, ADP-Glo luminescence, 60 min; active compounds read low; max response, %; actives 1.2% (n = 330,000); AID 652105; active = max response of -50% or lower; inconclusive = between -30% and -50%; inactive = -30% or higher; also: value at the top dose of about 77 µM
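qHTS, 1536-well: enzyme/substrate mix, compound by pin tool, 5 microM ATP final; RT 60 min; ADP-Glo reagents 1 (45 min) then 2 (30 min); luminescence.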
JMJD2A Tudor inh – JMJD2A Tudor domain (human) inhibition; AlphaScreen JMJD2A-Tudor / H3K4me3 peptide binding; Potency, µM (highest dose often 114 µM), most hits filed as inhibitors; actives 4.4% (n = 390,000); AID 504339; also: nearly all actives have a fitted effect of over 50% in size
BAZ2B block – inhibitors of human BAZ2B bromodomain. actives 4.4% (n = 360,000). AlphaScreen BAZ2B-H3K14Ac peptide displacement. Potency, µM (titrated, usually from 114 µM), usual class: inhibitors; also: nearly all actives have a fitted effect of over 60% in size
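AlphaScreen displacement of biotin-H3(5-23)K14Ac peptide (50 nM final) from BAZ2B (50 nM final) in PBS pH 7.4, 0.01% Tween-20; complex preformed 30 min RT, then compounds (top 110 uM) 30 min RT, beads 20 min dark.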
PLK1 PBD block – PLK1 (human) polo-box domain binding inhibition. AID 720504. Plk1 PBD binding of FITC phosphopeptide, fluorescence polarization. P53350. Potency, µM, most hits filed as inhibitors. actives 2.8% (n = 360,000); also: series mostly up to about 57 µM; nearly all actives have a fitted effect of over 65% in size
HP1b chromo inh – inhibitors of HP1-beta chromodomain binding to methylated histone tails | P83916 | actives 0.56% (n = 390,000) | AlphaScreen HP1-beta / biotin-H3K9me3 peptide binding | Potency, µM (titrated, usually from 114 µM), most hits filed as inhibitors; also: nearly all actives have a fitted effect of over 70% in size
Target sequence (P83916 whole entry, looked up): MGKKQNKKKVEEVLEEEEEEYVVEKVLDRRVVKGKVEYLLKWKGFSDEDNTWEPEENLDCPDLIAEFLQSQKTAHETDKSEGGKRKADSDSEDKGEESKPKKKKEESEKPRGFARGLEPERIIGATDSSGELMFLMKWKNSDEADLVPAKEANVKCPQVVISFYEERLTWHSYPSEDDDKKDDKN
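HP1-beta protein (50 nM final) preincubated 30 min at room temperature with biotinylated H3(1-18)K9me3 peptide (50 nM) in PBS pH 7.4, 0.01% Tween-20, then compound added for 30 min. AlphaScreen streptavidin donor/nickel chelate acceptor beads (10 ug/mL final), 30 min dark, luminescence read.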
G9a inh – blocks human histone lysine methyltransferase G9a; actives 8.8% (n = 350,000); Q96KQ7; AID 504332; Potency, µM (titrated, usually from 102 µM), hits mostly inhibitors; G9a H3K9 monomethylation, AlphaScreen, 2 h; also: nearly all actives have a fitted effect of over 75% in size
Target sequence (Q96KQ7 913-1193 limits assumed): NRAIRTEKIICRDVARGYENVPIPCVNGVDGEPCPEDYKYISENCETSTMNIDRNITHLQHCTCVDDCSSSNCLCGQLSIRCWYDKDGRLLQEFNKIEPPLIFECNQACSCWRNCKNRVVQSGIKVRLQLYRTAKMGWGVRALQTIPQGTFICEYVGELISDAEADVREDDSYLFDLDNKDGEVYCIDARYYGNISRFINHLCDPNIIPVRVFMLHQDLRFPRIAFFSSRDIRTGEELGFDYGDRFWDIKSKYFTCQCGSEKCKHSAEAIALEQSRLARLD
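Using a bead-based AlphaScreen, monomethylated H3K9 product from 2 h room-temperature reactions (G9a 20 nM, peptide 500 nM, SAM 20 uM) was detected with 0.5 ug/mL rabbit anti-H3K9me1 antibody.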
Large screens that a line does not name were inactive. Rows were chosen to be rich in hits. Some 12% of all compounds tested hit in one or more screens of this group. Unless noted, calls follow the shape of the dose curve; as a rule, active = well fitted curve in the direction sought with a large enough effect; inconclusive = small, poorly fitted or top-dose-only effect, or another doubt; inactive = no such curve, though single readings can be large; an effect the other way counts as inactive or inconclusive.

COc1cccc(NC(=O)C(OC(=O)CNC(=O)c2ccccc2)c2ccccc2)c1 (stereo not drawn)	none (no result: PI5P4K alpha inh, BAZ2B block, PLK1 PBD block, HP1b chromo inh, G9a inh)
CC(C)NC(=O)NC(=O)CSc1ncc(C(F)(F)F)cc1Cl	PLK1 PBD block inconclusive (no result: PI5P4K alpha inh)
CCSc1ccc2nnc(-c3cccs3)n2n1	G9a inh inconclusive
COC(=O)N1CCC[C@@]2(CCN(c3ccncc3)C2)C1	none (no result: PI5P4K alpha inh, JMJD2A Tudor inh, BAZ2B block, PLK1 PBD block, HP1b chromo inh)
COc1ccc(CC(=O)NCC(c2cccs2)S(=O)(=O)c2ccc(C)cc2)cc1 (stereo not drawn)	none (no result: PI5P4K alpha inh, PLK1 PBD block)
CCOC(=O)c1[nH]c(C)c(C(=O)NC2CCCCC2)c1C	G9a inh 79µM
COC(=O)CNC(=O)C1Nc2ccccc2C2C=CCC12 (stereo not drawn)	PI5P4K alpha inh inconclusive, JMJD2A Tudor inh 56µM, PLK1 PBD block inconclusive (no result: BAZ2B block, G9a inh)
Cc1cc(C(=O)COc2ccccc2C(N)=O)c(C)n1C	none (no result: BAZ2B block)
CCOC(=O)c1c(-c2ccco2)csc1NC(=O)CSc1nnc(N)s1	BAZ2B block inconclusive, G9a inh 40µM (no result: PI5P4K alpha inh)
COc1cccc(-c2nc(S(=O)(=O)c3ccccc3)c(N3CCCCC3)o2)c1	HP1b chromo inh inconclusive, G9a inh inconclusive (no result: PI5P4K alpha inh, PLK1 PBD block)
CC(=O)c1cc(-c2ccccc2)n(CC(=O)N2CCCC2)c1C	BAZ2B block 56µM, G9a inh inconclusive
C=C1c2c(Cl)ccc(O)c2C(O)=C2C(=O)[C@@]3(O)C(O)=C(C(N)=O)C(=O)[C@@H](N(C)C)[C@@H]3[C@@H](O)[C@H]12	G9a inh 11µM (no result: PI5P4K alpha inh, JMJD2A Tudor inh, BAZ2B block, PLK1 PBD block, HP1b chromo inh)
O=C(CNc1cccc(F)c1)N1CCc2ccccc2C1	none
O=C(CCS(=O)(=O)c1ccc(Br)cc1)N1CCN(c2ccc(F)cc2)CC1	BAZ2B block 56µM, G9a inh 50µM
CCN1CCC(N(Cc2ccc3c(c2)OCO3)C(=O)Nc2cc(Cl)ccc2C(=O)OC)CC1	none (no result: PI5P4K alpha inh, PLK1 PBD block)
C=CCn1c(C(c2ccccc2)c2ccccc2)n[nH]c1=S	G9a inh 10µM
CC(C)c1nnc(NC(=O)C2CCCCC2)s1	none
COc1ccc(C(=O)NNC(=O)C(=O)N2CCCCC2)cc1OC	JMJD2A Tudor inh 25µM, G9a inh inconclusive
CCOc1ccc(NC(=O)CN(C)C(=O)C2CC(=O)N(c3ccc4c(c3)OCCO4)C2)cc1OCC (stereo not drawn)	none
O=C(O)c1cc(NN=Nc2cccc([N+](=O)[O-])c2)cc([N+](=O)[O-])c1	PI5P4K alpha inh inconclusive, BAZ2B block inconclusive, G9a inh inconclusive
CN(CCc1ccccn1)S(=O)(=O)c1ccccc1F	JMJD2A Tudor inh inconclusive, BAZ2B block inconclusive, G9a inh 45µM (no result: PI5P4K alpha inh)
COC(=O)c1c(NC(=O)COC(=O)c2ccc(NC(=O)CC#N)cc2)sc2c1CCCCC2	PI5P4K alpha inh -61.8, JMJD2A Tudor inh 44.7µM, BAZ2B block 44.7µM
CC(=O)OCc1c(C(F)(F)F)nn(C)c1Oc1ccccc1	none
COc1ccc(C2(CNC(=O)C(=O)Nc3ccccc3C)CCCC2)cc1OC	none (no result: PI5P4K alpha inh, PLK1 PBD block)
CCOC(=O)C1CCN(C(=O)C2COc3ccccc3C2)CC1 (stereo not drawn)	none (no result: PI5P4K alpha inh, PLK1 PBD block)
S=c1[nH]nc(Cc2noc3ccccc23)n1-c1ccccc1	JMJD2A Tudor inh 11.2µM, G9a inh 2.82µM
COc1cc(/C=C2\Oc3cc(O)ccc3C2=O)ccc1O	PI5P4K alpha inh -61
O=C(Nc1ccccc1)c1cnc2n(c1=O)CCS2	G9a inh 50µM
CN(C)CCN(C(=O)c1ccc(S(=O)(=O)N2CCCC2)cc1)c1nc2ccc(Br)cc2s1	G9a inh 70.8µM
Cc1cc(N2CCN(C)CC2)nc2ccc(NC(=S)N3CCCCC3)cc12	BAZ2B block inconclusive, G9a inh 25µM
O=C1C(=O)c2ncccc2-c2cccnc21	none (no result: PI5P4K alpha inh, JMJD2A Tudor inh, BAZ2B block, PLK1 PBD block, HP1b chromo inh)
Cc1ccc(C)c(NC(=O)CSc2nncn3c2cc2sccc23)c1	none (no result: PI5P4K alpha inh, PLK1 PBD block)
NC(=O)c1c(NC(=S)Nc2ccccc2)sc2c1CCCC2	PI5P4K alpha inh inconclusive, JMJD2A Tudor inh inconclusive, PLK1 PBD block 6.7µM, G9a inh 6.31µM
O=S(=O)(Cc1ccccc1)Nc1ccc(F)cc1	G9a inh inconclusive

Screening data from PubChem BioAssay.
